Measured values taken from PubChem BioAssay AID1321 (The Scripps Research Institute Molecular Screening Center, 2008).
Screen size: about 220,000 compounds; about 2,600 (1.2%) were called active.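 Rule for the calls: active = activation above the mean of all tested compounds plus 3 SD, set per screening run (cut at about 8.8% in these data); inactive = the rest.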 The list comes from a sample in which actives are over-represented; it also holds similar structures and randomly drawn compounds.

What follows are molecules tested against Wee1-like protein kinase (Homo sapiens) (UniProt P30291) (assay: compounds stabilizing Wee1-luciferase fusion – cell-based, HeLa, Wee1K328M-luciferase, luminescence, primary screen (AID 1321;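 note: cells exposed to compound for 20 h before luminescence read; 0% = DMSO alone and 100% = MG132 at 30 µM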)). Conditions: HeLa Luc-Wee1K328M stability, at 5 µM, hits give high values, 100% = proteasome inhibitor MG132 effect.

Compound	reporter increase
COc1ccc(F)cc1S(=O)(=O)N1CCCCC1	2.94% (inactive)
CCCS(=O)(=O)N1CCCC(C(=O)N2CCN(c3ccccc3)CC2)C1 (stereo unspecified)	-1.94% (inactive)
NC(=O)c1ccc(-c2csnn2)cc1	-2.32% (inactive)
COc1ccc(NS(=O)(=O)c2ccc(Oc3c(C#N)cccc3C#N)cc2)cc1	-2.73% (inactive)
Cc1ccc(Nc2nnc(SCc3ccccc3)s2)cc1	0.21% (inactive)
CCC(=O)Nc1c(S(=O)(=O)c2ccccc2)c2nc3ccccc3nc2n1Cc1ccccc1	-1.34% (inactive)
COc1ccc(C(C)=O)cc1COc1ccc(Cl)c(C)c1	1.76% (inactive)
O=C(O)CCn1cc(/C=C/C(=O)c2ccc(Cl)cc2)c(-c2cccc(Br)c2)n1	-0.48% (inactive)
c1csc(-c2nnc(COc3ncnc4sccc34)o2)c1	1.62% (inactive)
O=C(CSc1nn(-c2ccc(F)cc2)c(=S)s1)NC1CCS(=O)(=O)C1 (stereo unspecified)	0.51% (inactive)
COc1ccc(NC(=O)CCN2C(=O)/C(=C/c3ccc4c(c3)OCO4)SC2=S)cc1	0.36% (inactive)
CCn1c(C(C)C)n[nH]c1=S	18.6% (active)
Cc1ccc2c(N)c(C(=O)c3ccccc3)sc2n1	3.2% (inactive)
CC(=O)NCc1ccc(S(=O)(=O)NC2CCN(Cc3ccccc3)CC2)cc1	0.4% (inactive)
CC(C)S(=O)(=O)c1csc(NC(=O)Nc2ccc(Cl)cc2)c1Cl	14.2% (active)
Cc1ccc(NC(=O)CN2CCc3ccccc3C2)cc1	12.7% (active)
COc1cccc(/C=N\Nc2nncc(-c3ccccc3)n2)c1	0.25% (inactive)
Cc1ccc(CN(C)CC(=O)Nc2cccc([N+](=O)[O-])c2)o1	8.93% (active)
Cc1ccc(-c2noc(CN3CCN(Cc4ccccc4)CC3)n2)cc1	0.1% (inactive)
Cc1ccc(NC(=O)OCc2cncs2)cc1	2.2% (inactive)
CC(C)COC(=O)n1c(=O)oc2ccc(S(=O)(=O)N3CCCCC3)cc21	-1.87% (inactive)
CC(=O)c1cc(C#N)c(SCC(=O)Nc2nccs2)nc1C	8.83% (active)

Compound	reporter increase
O=C(CNCc1ccc(F)cc1)Nc1ccccc1-c1ccccc1	11.8% (active)
COc1ccc(Nc2ncc(C(=O)N3CCN(c4ccccc4OC)CC3)c3ccccc23)cc1	8.82% (active)
CC(C)N(Cc1nc(-c2ccc3c(c2)OCO3)no1)CC1CCC(=O)N1 (stereo unspecified)	2.1% (inactive)
COc1ccc(CCn2c(NN=C3CCCC3)nc3c2c(=O)[nH]c(=O)n3C)cc1	-2.59% (inactive)
CCOc1cc(C2C(C(=O)OC)=CN(C3CCCC3)C=C2C(=O)OC)cc(Br)c1O	14.3% (active)
Cc1ccccc1Nc1nc(N)nc(CSc2ccccc2)n1	5.12% (inactive)
CC(=O)Nc1nc(C)c(-c2csc(Nc3ccc(S(N)(=O)=O)cc3)n2)s1	-1.97% (inactive)
Nc1ccccc1SC(C[N+](=O)[O-])c1ccccc1 (stereo unspecified)	-0.08% (inactive)
O=C(NC1C2CC3CC(C2)CC1C3)c1ccc(N2CCNCC2)c([N+](=O)[O-])c1 (stereo unspecified)	-0.74% (inactive)
Cn1nccc1NS(=O)(=O)c1ccc(F)cc1	0.03% (inactive)
COC(=O)c1sc(NC(=S)NC(=O)c2ccc(C)cc2)nc1C	-0.57% (inactive)
CC(NS(=O)(=O)c1ccccc1)c1n[nH]c(=S)n1-c1ccccc1 (stereo unspecified)	0.56% (inactive)
Clc1ccc(CSc2nnc3c(n2)[nH]c2ccccc23)cc1	4.2% (inactive)
FC(F)(F)Oc1ccc(-c2cn3cccnc3n2)cc1	-1.79% (inactive)
Cc1nnc(SCc2cc(=O)[nH]c(N3CCN(Cc4ccccc4)CC3)n2)s1	0.09% (inactive)
CC(C)NS(=O)(=O)c1ccc(NC(=O)C2CCCCC2)cc1	-3.05% (inactive)
O=C(CSc1ccccc1F)NC1CCS(=O)(=O)C1 (stereo unspecified)	12.3% (active)
COc1ccc(-c2[nH]ncc2CN(C)Cc2cc(C)[nH]n2)c(F)c1	-2.83% (inactive)
COc1ccc(C2c3ccc(O)cc3Oc3ncn(CCCO)c(=N)c32)cc1OC (stereo unspecified)	2.84% (inactive)
Cn1c(NN)nc2sc3c(c2c1=O)CCC3	11.1% (active)
CCOc1ccccc1C(=O)NCc1ccco1	-0.54% (inactive)
CN(CCN1CCOCC1)Cc1nc(-c2ccc3c(c2)OCO3)no1	1.41% (inactive)

Compound	reporter increase
Cc1cc(C)c(C)c(S(=O)(=O)N[C@@H](C)C(=O)OC(C)C(=O)NC(N)=O)c1C (stereo partly specified)	-2.95% (inactive)
COc1ccccc1OCCOc1ccc(/C=N/n2cnnc2)cc1	3.34% (inactive)
COCCCNC(=O)C1CCN(c2ccc(N3CCOCC3)nn2)CC1	-2.62% (inactive)
COc1cc(N2C(=O)CC3(CCCC3)CC2=O)cc(OC)c1OC	-3.15% (inactive)
O=C(Nc1ccccc1)Nc1nc2ccccc2s1	12.1% (active)
O=C(Nc1ccccc1)Nc1ccc(C(F)(F)F)cn1	0.31% (inactive)
CCOc1cc(NC(=O)c2ccccn2)c(OCC)cc1NC(=O)c1ccc(OC)cc1	-0.73% (inactive)
COc1ccc(N2CCN(c3ccc([N+](=O)[O-])nc3)CC2)cc1	2.25% (inactive)
COc1cccc(OCC(=O)Nc2ccccc2C(N)=O)c1	0.36% (inactive)
Cc1cc(C(=O)NNC(=S)Nc2ccccc2C)cs1	10.1% (active)
Clc1ccc(C[n+]2cc(-c3ccccc3)n3c2CCC3)cc1	-0.29% (inactive)
Brc1ccc(-c2noc(-c3ccccc3)n2)o1	0.13% (inactive)
O=C(COC(=O)c1ccc(NS(=O)(=O)c2cccs2)cc1O)Nc1ccc(F)cc1	-0.64% (inactive)
NNC(=O)C1CCCn2c1nc1sc3c(c1c2=O)CCCC3 (stereo unspecified)	-0.79% (inactive)
CCOC(=O)C(=O)C1C(=O)Nc2ccccc21 (stereo unspecified)	-1.16% (inactive)
O=C(Nc1ccc2c(c1)OCCO2)c1ccoc1	2.96% (inactive)
CCOC(=O)[C@H]1CCC[C@@H](NS(=O)(=O)c2ccc(NC(C)=O)cc2)C1	0.32% (inactive)
O=C(c1ccc(=O)oc1)N1CCC(C(O)(c2ccccc2)c2ccccc2)CC1	4.74% (inactive)
Nc1[nH][nH]c(=O)c1N=Nc1ccc2c(c1)OCO2	9.03% (active)
CC(=O)Nc1ccc(-c2csc(NC=C3C(=O)OC(C)(C)OC3=O)n2)cc1	0.77% (inactive)
CCc1c(C)sc(NC(=O)/C=C/c2ccc3c(c2)OCO3)c1C(=O)OC	-2.27% (inactive)
CCN(CC(=O)NC1CCS(=O)(=O)C1)S(=O)(=O)c1ccccc1 (stereo unspecified)	-0.95% (inactive)
